Inconclusive results are not listed. Activity calls are given as the source filed them. Unless noted, calls follow the shape of the dose curve; as a rule, active = well fitted activation curve with a large enough effect in the main read-out, with a control signal flat (not every such curve was filed as active); inconclusive = small, poorly fitted or top-dose-only effect, or effect the other way, or a change in a side signal; inactive = flat fitted curve, though single readings scatter.
Each compound was assayed against Mitogen-activated protein kinase 10 (Mus musculus) (UniProt Q61831) (assay: JNK3 AlphaScreen Assay (AID 530; active = well fitted curve in either direction with a large enough effect, not every such curve was filed as active;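 also: kinase came from lysate of stimulated human HepG2 cells; signal reports phosphorylation of biotinylated GST-cJun 1-79 at Ser73 with 10 µM ATP; % is scaled to controls: 0 for no effect and ±100 for the full control effect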)). Conditions: JNK3 lysate, c-Jun phosphorylation; series mostly up to 57.1 µM; activity change, negative = inhibition: at the top concentration.
In short: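 Pre-activated (IL-1β/TNFα) JNK3 in HepG2 lysates phosphorylates biotin-GST-cJun(1-79), 10 uM ATP; anti-phospho-cJun(Ser73) AlphaScreen read at room temperature, pH 7.6 Tris buffer. Compounds pre-incubated 15 min as titrations.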

Row | Structure (SMILES) | activity change, negative = inhibition
1 | CS(=O)(=O)Nc1cccc(-c2ccc3ncnc(NCCN4CCOCC4)c3c2)c1 | 3.63% (inactive)
2 | COCCn1c(=O)c(C)nc2cnc(N(C)C)nc21 | -5.4% (inactive)
3 | Cn1c(=O)c(-c2cccc(C#N)c2)nc2cnc(Oc3ccccc3)nc21 | -4.87% (inactive)
4 | O=c1c(-c2cc(F)cc(F)c2)nc2cnc(N3CCOCC3)nc2n1Cc1cccs1 | 3.62% (inactive)
5 | CNc1ncnc2ccc(-c3ccccc3CN(C)C)cc12 | 1.59% (inactive)
6 | CN(C)C(=O)c1ccc(-c2cc(Nc3ccccc3)ncn2)cc1 | -3.79% (inactive)
7 | COc1cccc(Nc2ncc3ncc(=O)n(CCc4ccccc4)c3n2)c1 | -3.93% (inactive)
8 | COc1ccc(-c2nc3cnc(Nc4cccc(OC)c4)nc3n(C[C@H]3CCCO3)c2=O)cc1 | 6.1% (inactive)
9 | COc1cccc(-c2ccc3ncnc(NCc4ccccc4)c3c2)c1 | -2.13% (inactive)
10 | Cc1ccccc1-c1cc(N(C)C)ncn1 | 6.8% (inactive)
11 | Cc1cccc(CNc2cc(-c3c(C)noc3C)ncn2)c1 | 0.864% (inactive)
12 | COc1ccccc1CNc1cc(-c2c(C)noc2C)ncn1 | 3.69% (inactive)
13 | Cn1c(=O)c(-c2ccc(Cl)cc2)nc2cnc(N3CCOCC3)nc21 | 7.31% (inactive)
14 | COc1ncc2nc(C)c(=O)n(C3CC3)c2n1 | -4.72% (inactive)
15 | Cc1noc(C)c1-c1ccc2ncnc(N3CCN(C)CC3)c2c1 | 3.07% (inactive)
16 | CN(C)c1ccc(-c2ccc3ncnc(-n4ccnc4)c3c2)cc1 | -10.5% (inactive)
17 | CCNc1ncc2ncc(=O)n(CCOC)c2n1 | -4.29% (inactive)
18 | COc1ccccc1-c1cncnc1NCCNC(C)=O | -8.24% (inactive)

Each compound was assayed against 3',5'-cyclic-AMP phosphodiesterase 4B (Homo sapiens) (UniProt Q07343) (assay: qHTS Assay for Inhibitors of PDE-IV (AID 607; also: % of control where 0% means no effect)). Conditions: HEK293 ACTOne CNG channel cells, membrane potential fluorescence; series mostly up to 22.9 µM; activation (PDE inhibition): at the top concentration.
In short: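 Live HEK293 cells with a modified cyclic nucleotide-gated (CNG) channel report intracellular cAMP via membrane-potential dye fluorescence (ex 535/em 590 nm). Endogenous PDE-IV was targeted. Compounds were tested at up to 22.9 uM final; RO 20-1724 100 uM served as control.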

Chain of 3',5'-cyclic-AMP phosphodiesterase 4B (Homo sapiens) (Q07343 whole entry, looked up): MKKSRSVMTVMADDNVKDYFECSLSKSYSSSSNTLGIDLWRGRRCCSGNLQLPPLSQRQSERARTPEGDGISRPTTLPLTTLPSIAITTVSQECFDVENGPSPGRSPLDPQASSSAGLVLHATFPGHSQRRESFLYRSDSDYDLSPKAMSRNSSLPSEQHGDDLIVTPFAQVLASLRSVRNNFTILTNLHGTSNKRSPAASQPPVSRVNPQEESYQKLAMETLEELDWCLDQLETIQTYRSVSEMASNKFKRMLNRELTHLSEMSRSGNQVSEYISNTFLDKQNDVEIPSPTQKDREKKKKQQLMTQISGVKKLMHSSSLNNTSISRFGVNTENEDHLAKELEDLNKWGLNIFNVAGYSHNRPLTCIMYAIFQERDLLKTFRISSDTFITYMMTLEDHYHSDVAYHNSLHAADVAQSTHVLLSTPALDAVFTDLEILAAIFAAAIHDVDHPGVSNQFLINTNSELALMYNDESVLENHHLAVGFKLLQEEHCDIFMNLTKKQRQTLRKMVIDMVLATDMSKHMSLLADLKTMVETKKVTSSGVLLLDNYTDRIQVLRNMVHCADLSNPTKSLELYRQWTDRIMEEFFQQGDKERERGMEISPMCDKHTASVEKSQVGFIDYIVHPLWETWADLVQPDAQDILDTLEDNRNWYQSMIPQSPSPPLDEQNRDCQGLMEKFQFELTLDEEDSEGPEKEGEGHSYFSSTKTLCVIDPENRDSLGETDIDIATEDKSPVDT

Row | Structure (SMILES) | activation (PDE inhibition)
19 | Clc1ccccc1-c1ccc2ncnc(N3CCNCC3)c2c1 | 18.8% (inactive)
20 | CCNc1ncc2nc(-c3cccs3)c(=O)n(C)c2n1 | 25.3% (inactive)
21 | COCCn1c(=O)c(-c2cn(C)c3ccccc23)nc2cnc(N3CCOCC3)nc21 | -0.856% (inactive)
22 | CN(C)c1ccc(-c2cc(Nc3ccc(F)cc3)ncn2)cc1 | 6.93% (inactive)
23 | Cc1noc(C)c1-c1nccc(N2CCOCC2)n1 | -1.48% (inactive)
24 | Cn1c(=O)c(-c2ccc(Cl)cc2)nc2cnc(Nc3ccccc3)nc21 | 3.36% (inactive)
25 | COc1ccc(Oc2ncc3nc(-c4ccc(Cl)cc4)c(=O)n(C[C@H]4CCCO4)c3n2)cc1 | -18% (inactive)
26 | COc1cccc(Nc2ncc3nc(C)c(=O)n(C4CC4)c3n2)c1 | -8.47% (inactive)
27 | COc1cccc(Cn2c(=O)c(-c3cc(F)cc(F)c3)nc3cnc(N(C)C)nc32)c1 | 8.69% (inactive)
28 | CNc1nc(-c2ccc3c(c2)OCO3)nc2ccccc12 | 3.4% (inactive)
29 | COc1cccc(Cn2c(=O)c(C)nc3cnc(OC)nc32)c1 | 15.7% (inactive)
30 | Cc1nc2cncnc2n(C2CC2)c1=O | 19.4% (inactive)
31 | COCCn1c(=O)c(-c2cc(F)cc(F)c2)nc2cnc(N3CCOCC3)nc21 | 14% (inactive)
32 | CN(C)C(=O)c1ccc(-c2cc(NCc3cccnc3)ncn2)cc1 | 1.33% (inactive)
33 | Cc1noc(C)c1-c1cc(NCc2cccnc2)ncn1 | 23.6% (inactive)
34 | CS(=O)(=O)Nc1cccc(-c2ccc3ncnc(NCCN4CCOCC4)c3c2)c1 | 13.8% (inactive)

Row | Structure (SMILES) | activation (PDE inhibition)
35 | COCCn1c(=O)c(C)nc2cnc(N(C)C)nc21 | 8.1% (inactive)
36 | COc1ccc2[nH]cc(CCNc3ncnc4ccc(-c5cccnc5)cc34)c2c1 | 19.7% (inactive)
37 | Cn1c(=O)c(-c2cccc(C#N)c2)nc2cnc(Oc3ccccc3)nc21 | -2.25% (inactive)
38 | O=c1c(-c2cc(F)cc(F)c2)nc2cnc(N3CCOCC3)nc2n1Cc1cccs1 | 7.4% (inactive)
39 | CNc1ncnc2ccc(-c3ccccc3CN(C)C)cc12 | 6.86% (inactive)
40 | O=c1c(-c2ccc(F)cc2)nc2cnc(N3CCNCC3)nc2n1C1CC1 | -11.9% (inactive)
41 | COc1ccc(-c2nc3cnc(Nc4cccc(OC)c4)nc3n(C[C@H]3CCCO3)c2=O)cc1 | 5.3% (inactive)
42 | COc1cccc(-c2ccc3ncnc(NCc4ccccc4)c3c2)c1 | -2.73% (inactive)
43 | Cc1ccccc1-c1cc(N(C)C)ncn1 | 3.15% (inactive)
44 | Cc1cccc(CNc2cc(-c3c(C)noc3C)ncn2)c1 | 15.2% (inactive)
45 | COc1ccccc1CNc1cc(-c2c(C)noc2C)ncn1 | 4.42% (inactive)
46 | Cn1c(=O)c(-c2ccc(Cl)cc2)nc2cnc(N3CCOCC3)nc21 | -1.84% (inactive)
47 | COc1ncc2nc(C)c(=O)n(C3CC3)c2n1 | -5.67% (inactive)
48 | CN(C)c1ccc(-c2ccc3ncnc(-n4ccnc4)c3c2)cc1 | 11.4% (inactive)
49 | CCNc1ncc2ncc(=O)n(CCOC)c2n1 | 2.79% (inactive)
50 | COc1ccccc1-c1cncnc1NCCNC(C)=O | -3.75% (inactive)

Each compound was assayed against Cytochrome P450 2C9 (Homo sapiens) (UniProt P11712) (assay: qHTS Assay for Inhibitors and Substrates of Cytochrome P450 2C9 (AID 883; active = well fitted inhibition curve with a large enough effect; also: % is scaled to controls: 0 for no effect and ±100 for the full control effect; nearly all actives have a fitted effect of over 60% in size)). Conditions: recombinant CYP2C9, luciferin-H luminescence, 60 min; series mostly up to 57.1 µM; activity change, negative = inhibition: at the top concentration.
In short: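 Signal: luciferase luminescence reporting luciferin produced by CYP2C9. Conditions: 10nM enzyme, Luciferin-H 100uM at KM, 25mM KPO4, 37C, 60 min NADPH-driven reaction. Reference: 57uM sulphaphenazole as 100% inhibition.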

Chain of Cytochrome P450 2C9 (Homo sapiens) (P11712 whole entry, looked up): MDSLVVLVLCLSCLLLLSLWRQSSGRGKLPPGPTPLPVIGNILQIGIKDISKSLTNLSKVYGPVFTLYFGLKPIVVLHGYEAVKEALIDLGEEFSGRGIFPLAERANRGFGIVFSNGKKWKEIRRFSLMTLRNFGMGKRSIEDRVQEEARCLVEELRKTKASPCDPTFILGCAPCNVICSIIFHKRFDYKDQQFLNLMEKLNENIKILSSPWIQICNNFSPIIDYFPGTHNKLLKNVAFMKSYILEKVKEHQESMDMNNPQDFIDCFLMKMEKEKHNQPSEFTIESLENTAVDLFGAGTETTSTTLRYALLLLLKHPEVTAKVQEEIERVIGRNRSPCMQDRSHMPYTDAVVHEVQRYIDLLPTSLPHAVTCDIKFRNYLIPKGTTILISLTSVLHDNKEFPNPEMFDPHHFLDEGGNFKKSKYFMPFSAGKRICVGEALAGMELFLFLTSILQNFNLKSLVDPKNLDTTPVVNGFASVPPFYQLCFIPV

Row | Structure (SMILES) | activity change, negative = inhibition
51 | CN(C)c1ccc(-c2cc(Nc3ccc(F)cc3)ncn2)cc1 | 8.7% [at 2.29 µM] (inactive)
52 | Cc1noc(C)c1-c1cc(NCc2cccnc2)ncn1 | 9.31% [at 2.29 µM] (inactive)
53 | Cn1c(=O)c(-c2ccc(Cl)cc2)nc2cnc(N3CCOCC3)nc21 | 16.4% (inactive)

These compounds were tested against Cytochrome P450 3A4 (Homo sapiens) (UniProt P08684) (assay: qHTS Assay for Inhibitors and Substrates of Cytochrome P450 3A4 (AID 884; active = well fitted inhibition curve with a large enough effect; also: nearly all actives have a fitted effect of over 50% in size; also: potency is read from the fitted curve at half-maximal effect; as to activity change, negative = inhibition: % is scaled to controls: 0 for no effect and ±100 for the full control effect)). Conditions: recombinant CYP3A4, Luciferin-PPXE luminescence; series mostly up to 57.1 µM; activity change, negative = inhibition: at the top concentration.
In short: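 20 nM human CYP3A4 with 25 uM Luciferin-PPXE (at KM) in 200 mM KPO4, preincubated 10 min with compound; NADPH regeneration started a 60 min RT reaction. Luciferin detected by luminescence, normalized to 57 uM ketoconazole as full inhibition.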

Chain of Cytochrome P450 3A4 (Homo sapiens) (P08684 whole entry, looked up): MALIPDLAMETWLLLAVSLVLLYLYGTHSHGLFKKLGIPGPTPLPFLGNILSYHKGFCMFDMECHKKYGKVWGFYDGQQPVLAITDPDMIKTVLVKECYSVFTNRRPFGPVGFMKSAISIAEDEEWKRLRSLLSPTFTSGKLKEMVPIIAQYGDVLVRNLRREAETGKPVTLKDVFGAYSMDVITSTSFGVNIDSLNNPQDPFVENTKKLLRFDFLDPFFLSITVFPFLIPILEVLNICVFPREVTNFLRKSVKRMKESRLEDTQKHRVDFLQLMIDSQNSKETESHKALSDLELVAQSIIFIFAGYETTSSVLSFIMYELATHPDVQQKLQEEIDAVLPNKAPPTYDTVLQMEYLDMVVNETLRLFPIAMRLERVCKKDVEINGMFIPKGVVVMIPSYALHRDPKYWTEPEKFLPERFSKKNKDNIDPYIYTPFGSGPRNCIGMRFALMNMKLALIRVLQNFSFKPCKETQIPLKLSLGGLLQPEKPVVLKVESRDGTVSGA

Row | Structure (SMILES) | activity change, negative = inhibition | Potency
54 | FC(F)(F)c1ccccc1-c1cc(NCc2ccccc2)ncn1 | 138% (inactive) | –
55 | COc1cccc(Nc2ncc3nc(C)c(=O)n(C4CC4)c3n2)c1 | – | 6.31 µM (active)
56 | Cn1c(=O)c(-c2cccc(C#N)c2)nc2cnc(Oc3ccccc3)nc21 | 79.8% (inactive) | –
57 | CNc1ncnc2ccc(-c3ccccc3CN(C)C)cc12 | – | 7.94 µM (active)
58 | Cc1ccccc1-c1cc(N(C)C)ncn1 | 96.5% (inactive) | –
59 | Cc1cccc(CNc2cc(-c3c(C)noc3C)ncn2)c1 | – | 5.01 µM (active)
60 | Cn1c(=O)c(-c2ccc(Cl)cc2)nc2cnc(N3CCOCC3)nc21 | 47% (inactive) | –
61 | COc1ccccc1-c1cncnc1NCCNC(C)=O | – | 2 µM (active)
